Test results reported in PubChem BioAssay (NCI).
The panel holds about 79,000 compounds, 15% with a hit somewhere; the sample as a whole holds those more often. Active and inactive are the calls of the source. No stated cut-off is given here; in the data, active means growth inhibition above about 70%; inactive means the rest.

Columns and labels:
[1] = NCI Yeast Anticancer Drug Screen. Data for the rad50 strain (AID 155);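 further: 0% = growth of vehicle-only cultures of the same strain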; details: S. cerevisiae rad50 strain growth inhibition; at 50.0 µM; active compounds read high
How it was run: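 Readout: growth inhibition relative to vehicle-treated cultures. Compound exposure was carried out in a genetically defined yeast strain deficient in DNA damage repair.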

[2] = NCI Yeast Anticancer Drug Screen. Data for the mec2-1 strain (AID 157); details: S. cerevisiae mec2-1 strain, at 50.0 µM, active compounds read high
How it was run: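 Yeast mec2-1 mutant treated with compound. Readout: growth inhibition vs vehicle controls.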

[3] = NCI Yeast Anticancer Drug Screen. Data for the sgs1 mgt1 strain (AID 161);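 further: 0% = growth of cultures given vehicle only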; details: S. cerevisiae sgs1 mgt1 strain, at 50.0 µM, active compounds read high
How it was run: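 Mutant yeast exposed to compound; growth scored against vehicle-only wells.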

[4] = NCI Yeast Anticancer Drug Screen. Data for the cln2 rad14 strain (AID 165);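 further: 0% = growth equal to vehicle treated cultures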; details: S. cerevisiae cln2 rad14 strain, at 50.0 µM, active compounds read high
How it was run: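 cln2 rad14 yeast strain; compound exposure; growth inhibition read vs vehicle controls.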

[5] = NCI Yeast Anticancer Drug Screen. Data for the bub3 strain (AID 167); details: S. cerevisiae bub3 mutant strain, at 50.0 µM, active compounds read high
How it was run: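 Readout: yeast growth inhibition, expressed relative to vehicle-only wells. The test organism is a mutant strain from a panel with lesions in DNA repair or checkpoint genes.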

[6] = NCI Yeast Anticancer Drug Screen. Data for the mlh1 rad18 strain (AID 175); details: S. cerevisiae mlh1 rad18 strain growth inhibition; at 50.0 µM; active compounds read high
How it was run: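 Yeast w/ defined DNA-repair lesions; compound exposure; growth vs vehicle controls → % inhibition.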

Measured: growth inhibition

CCCCCCCc1ccccc1
inactive: [1] -13.1% | [2] -14.7% | [3] -19.6% | [4] 3.95% | [5] 20.2% | [6] -6.5%

CCC(O)(CC)c1ccc2ncccc2c1
inactive: [1] 3.6% | [2] 6.05% | [3] 7.7% | [4] -19.1% | [5] -6.65% | [6] 7%

O=C(OC1(c2ccccc2)OC(=O)c2ccccc21)c1ccccc1C(=O)c1ccccc1 (stereo unspecified)
inactive: [1] -6.65% | [2] 2.45% | [3] -12.1% | [4] 3.45% | [5] 3.4% | [6] -25.9%

COc1ccc(C2SCC(=O)N2c2nncs2)cc1F (stereo unspecified)
inactive: [1] 6.2% | [2] 1.55% | [3] 20.9% | [4] 2.9% | [5] 12.6% | [6] 20.2%

CCn1c(O)c(C=Nc2ccccc2)s/c1=N/Nc1nc(C)c(C(C)=O)s1
inactive: [1] 24.6% | [2] 5.25% | [3] 17.2% | [4] 16.1% | [5] 42.9% | [6] 21.2%

c1ccc(Sc2cccc3c(-c4ccccc4)c4cccc5c4c(c23)C[S+]5c2ccccc2)cc1 (stereo unspecified)
active: [1] 98.5% | [2] 99.1% | [3] 99.2% | [4] 98.5% | [5] 98.6% | [6] 98.8%

COC(=O)/C(C#N)=C/NC(=S)Nc1ccccc1
inactive: [1] -48.1% | [2] -0.85% | [3] -44.5% | [4] 11.2% | [5] -26.3% | [6] -33.2%

O=C(C1=Cc2ccccc2OC1)N1CCN(c2ccccc2Cl)CC1
inactive: [1] 12.3% | [2] 20.2% | [3] 34.6% | [4] 24.4% | [5] 38% | [6] 40.1%

Cc1cc2c(C(C)C)c(O)c(O)c(C=Nc3cccc(O)c3)c2c(O)c1-c1c(C)cc2c(C(C)C)c(O)c(O)c(C=Nc3cccc(O)c3)c2c1O
inactive: [1] 27.8% | [2] 26% | [3] 44% | [4] 46.1% | [5] 50.8% | [6] 58.3%

CC(=O)NCCCCCC(=O)N(C)C
inactive: [1] -32.6% | [2] -8.45% | [3] -16.8% | [4] -17.6% | [5] -3.3% | [6] -5.35%

COc1ccc2[nH]c(=O)ccc2c1
inactive: [1] 1.6% | [2] 0.35% | [3] -2.3% | [4] -0.5% | [5] 12.7% | [6] -2.95%

CCS(=O)O
inactive: [1] -21.2% | [2] 15.9% | [3] 1.3% | [4] -4.25% | [5] -6.8% | [6] -8.9%

COC(=O)Cc1nc2ccccc2o1
inactive: [1] 36.1% | [2] 9% | [3] 20.9% | [4] 37.9% | [5] 59.2% | [6] 31.5%

COc1cccc(NC(=O)NCCN(C)c2ccccc2)c1
inactive: [1] -5.7% | [2] 38.5% | [3] 21.1% | [4] -17.2% | [5] 23.1% | [6] 27.2%

O=C(O)Cc1cc(CC(=O)O)cc(CC(=O)O)c1
inactive: [1] -3.8% | [2] -18.8% | [3] 6.05% | [4] 5.2% | [5] 1.6% | [6] -17.9%

c1cc(Cc2ccsc2)cs1
inactive: [1] -8.2% | [2] 4.1% | [3] -4.5% | [4] -7.1% | [5] -11.7% | [6] -10.8%

CC(=O)Nc1ccc(CCc2ccc(NC(C)=O)cc2)cc1
inactive: [1] -2.9% | [2] -13.7% | [3] -7.3% | [4] -60.2% | [5] 5.6% | [6] -12.3%

COc1ccc(C(=O)CC2=NC3NN(c4ccccc4)C(=O)C3=C2CC(=O)c2ccc(OC)cc2)cc1 (stereo unspecified)
inactive: [1] 48.1% | [2] 32.1% | [3] 55.5% | [4] 23.8% | [5] -2.25% | [6] 31.8%

Nc1c(Cl)ncnc1NCCCCCCCCCCCCNc1ncnc(Cl)c1N
inactive: [1] -6.4% | [2] 1.75% | [3] 26.1% | [4] -8.95% | [5] -9.7% | [6] 1.85%

O=C(Nc1cccc(Cc2cccc(NC(=O)c3ccccc3)c2)c1)c1ccccc1
inactive: [1] 5.65% | [2] -1.9% | [3] -11.9% | [4] -41.1% | [5] -2.35% | [6] -0.35%

CC(=O)OCC1OC(n2cc(C)c(=O)[nH]c2=O)C(NC(=O)C(Cl)(Cl)Cl)C(OC(C)=O)C1OC(C)=O (stereo unspecified)
inactive: [1] 6.3% | [2] -4.6% | [3] 2.75% | [4] 0% | [5] 0% | [6] 2.3%

COc1ccc(C2=C/C(=C/c3cccs3)C(=O)O2)cc1
inactive: [1] -14.2% | [2] 1.45% | [3] -0.15% | [4] -36.9% | [5] 3.75% | [6] 0.15%

COC(=O)c1ccccc1NC(=O)C1CCCCC1=O (stereo unspecified)
inactive: [1] 1.55% | [2] -1.2% | [3] -0.1% | [4] -21.5% | [5] 12.3% | [6] 0.6%

CCOC(=O)NC1CCc2ccccc2C1 (stereo unspecified)
inactive: [1] 5.95% | [2] 0.3% | [3] 4% | [4] -13.9% | [5] -3% | [6] 2.6%

CCN(CC)CCSSCCN(CC)CC
inactive: [1] -9% | [2] 3.7% | [3] -7.05% | [4] -15.2% | [5] 2.35% | [6] 5.3%

CN1/C(=C/C=C/C=C/C=C2C(=O)c3ccccc3C2=O)C(C)(C)c2ccccc21
inactive: [1] -13.6% | [2] 10.5% | [3] 16.1% | [4] -39.5% | [5] -8.9% | [6] 26.8%

CCCCCCSc1n[nH]c(=S)s1
inactive: [1] -4.25% | [2] 9.55% | [3] 18.4% | [4] 24.6% | [5] -5.2% | [6] 13.4%

Cc1cccc(C)c1NC(=O)Nc1cccc(C#N)c1
inactive: [1] -0.3% | [2] -10.8% | [3] 7.35% | [4] 15.3% | [5] -0.55% | [6] 17.4%

CN/N=C(/Cc1occc(=O)c1O)C(=O)Nc1ccc(C)c(C)c1
inactive: [1] 15.4% | [2] 7.05% | [3] -16.7% | [4] 3.15% | [5] 7.35% | [6] 18.1%

Cc1cc([N+](=O)[O-])c2ncccc2c1
inactive: [1] -12.3% | [2] -7.7% | [3] -2.7% | [4] -33% | [5] -15.7% | [6] -6.95%

CC(C)(C)CC(C)(C)NS(=O)(=O)NC(C)(C)CC(C)(C)C
inactive: [1] 1.1% | [2] -31.1% | [3] -9.15% | [4] -57.3% | [5] 1.45% | [6] 0.7%

CCOC(=O)N/N=C(\CC)NO
inactive: [1] 2.45% | [2] 1.35% | [3] -7.7% | [4] -7% | [5] 12.8% | [6] 5.7%

FC(F)(F)c1cc(C2SCc3nc4ccccc4n32)cc(C(F)(F)F)c1 (stereo unspecified)
inactive: [1] -5.25% | [2] -23% | [3] -7.9% | [4] 6.95% | [5] -4.35% | [6] -17.4%

S=c1cc(Cc2ccccc2)[nH]c(=S)[nH]1
inactive: [1] -1.2% | [2] -11.1% | [3] -6.15% | [4] -7.75% | [5] -14% | [6] 4.85%

Cc1ccc(C(=O)c2ccccc2)cc1C[N+](C)(C)C
inactive: [1] 20.3% | [2] 3.35% | [3] 10.3% | [4] 12% | [5] -5.3% | [6] 4.9%

CCN(CC)C(=O)C1CCN(Cc2c[nH]c3ccccc23)CC1
inactive: [1] -3.05% | [2] -6.85% | [3] -10.2% | [4] -53% | [5] 2.75% | [6] -0.2%

Cn1/c(=N\N=C2\C=C3CCCCC3(C)CC2)sc2ccccc21 (stereo unspecified)
inactive: [1] 12.7% | [2] 12.2% | [3] 22.9% | [4] 33.2% | [5] -8.8% | [6] 47.1%

CCOC(CN=Cc1ccc2c(c1)Sc1ccccc1O2)OCC
active: [1] 73.1% | [3] 88.2% | [6] 89.5%
inactive: [2] 46.1% | [4] 55.2% | [5] 64.8%

Cc1cccc(C)c1NC(=S)NC=C(C(N)=O)C(N)=O
inactive: [1] -26.1% | [2] -23.6% | [3] 12.7% | [4] 3.1% | [5] -14.4% | [6] 10.6%

Cc1ccc(S(=O)(=O)CC(=O)NC(N)=O)cc1
inactive: [1] -5% | [2] -1.1% | [3] -5.2% | [4] -2.1% | [5] -1.15% | [6] -7.3%

CCCCCCC(Br)CCCC (stereo unspecified)
inactive: [1] 15.6% | [2] -8.85% | [3] 14% | [4] -15.2% | [5] -7.75% | [6] -4.9%
